From the supplement of paper PMC3334620
The full ranking holds about 33,000 sequences; the median of “E-score (-0.5 to 0.5)” is about -0.0014, and the highest 2% start at about 0.25. The full list was thinned out, with the highest values kept by preference.

What follows are sequences tested against T1, Cad1 (UniProt P24813) (assay: PBM E-score (8-mer binding enrichment) (E-score (-0.5 to 0.5)); higher = stronger / more preferred TF binding). Details: protein concentration: 100 nM; construct: GST-full length.
T1 sequence: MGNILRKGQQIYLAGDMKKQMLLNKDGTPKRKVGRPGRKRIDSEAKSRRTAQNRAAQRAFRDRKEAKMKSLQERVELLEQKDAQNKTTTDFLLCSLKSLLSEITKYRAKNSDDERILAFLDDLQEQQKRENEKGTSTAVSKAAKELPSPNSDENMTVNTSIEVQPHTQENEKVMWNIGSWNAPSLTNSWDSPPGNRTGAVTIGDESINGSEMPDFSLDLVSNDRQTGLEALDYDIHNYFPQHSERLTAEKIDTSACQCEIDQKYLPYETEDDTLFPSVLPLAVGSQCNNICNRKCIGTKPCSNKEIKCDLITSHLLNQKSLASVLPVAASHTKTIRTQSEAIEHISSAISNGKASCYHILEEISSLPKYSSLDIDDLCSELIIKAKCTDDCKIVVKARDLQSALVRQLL
Description: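 Universal 'all 10-mer' protein binding microarrays (Agilent AMADID 015681) probed with GST-tagged S. cerevisiae TFs (full-length or DBD) made by in vitro transcription/translation (PURExpress), about 100-200 nM. Bound TF was detected with fluorescent anti-GST. Each ungapped 8-mer (which stands for itself and its reverse complement) is scored by the PBM enrichment score (E-score), a modified Wilcoxon-Mann-Whitney statistic from -0.5 to +0.5, computed with the Universal PBM Analysis Suite. Scale: above 0.35 generally sequence-specific binding.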

Q: How did the “PBM E-score” value turn out when ATTCATCA was run?
A: 0.132

Q: GTTAATAA was tested. Which “PBM E-score” value did it give?
A: 0.249

Q: Which “PBM E-score” value does the source give for ATGAAAAA here?
A: 0.27

Q: How did the “PBM E-score” value turn out when ATCCAACC was run?
A: -0.0228

Q: With AATAATTC as the sequence, how does the “PBM E-score” value read?
A: 0.18

Q: Which “PBM E-score” value does the source give for GTTACGAA here?
A: 0.17

Q: For AATATCCT, which “PBM E-score” value is on record?
A: -0.0122

Q: AAAGATAT was tested. Which “PBM E-score” value did it give?
A: 0.277

Q: Which “PBM E-score” value does the source give for CTAACGAA here?
A: 0.153

Q: Which “PBM E-score” value does the source give for GTAAGCTA here?
A: 0.298

Q: How did the “PBM E-score” value turn out when CATTACTA was run?
A: 0.25

Q: With GGGCAACA as the sequence, how does the “PBM E-score” value read?
A: -0.0207

Q: How did the “PBM E-score” value turn out when AGTAATTA was run?
A: 0.283

Q: AGATCAAT was tested. Which “PBM E-score” value did it give?
A: -0.021

Q: How did the “PBM E-score” value turn out when ATTGTTAA was run?
A: 0.0122

Q: For CTTACAAG, which “PBM E-score” value is on record?
A: 0.0333

Q: With CTTTCACA as the sequence, how does the “PBM E-score” value read?
A: 0.209

Q: Which “PBM E-score” value does the source give for CGAATCGA here?
A: 0.325

Q: Which “PBM E-score” value does the source give for TGTAGAAA here?
A: -0.18

Q: TAACAATA was tested. Which “PBM E-score” value did it give?
A: 0.165

Q: Which “PBM E-score” value does the source give for GCCCACAA here?
A: -0.153

Q: With TGACATAA as the sequence, how does the “PBM E-score” value read?
A: 0.266

Q: AAACTAAT was tested. Which “PBM E-score” value did it give?
A: 0.36

Q: With CGGCTTTA as the sequence, how does the “PBM E-score” value read?
A: -0.151

Q: ACGCGTCA was tested. Which “PBM E-score” value did it give?
A: 0.198

Q: How did the “PBM E-score” value turn out when CAGAGACC was run?
A: -0.145

Q: Which “PBM E-score” value does the source give for CCAGGGCG here?
A: -0.18

Q: With AAGTGGCA as the sequence, how does the “PBM E-score” value read?
A: -0.0104

Q: ACTCCACT was tested. Which “PBM E-score” value did it give?
A: -0.0657

Q: With ATTGTACA as the sequence, how does the “PBM E-score” value read?
A: 0.106

Q: AATTGGTC was tested. Which “PBM E-score” value did it give?
A: 0.0715

Q: For ATTATCAG, which “PBM E-score” value is on record?
A: -0.0126

Q: For AAATCGTA, which “PBM E-score” value is on record?
A: -0.0277

Q: Which “PBM E-score” value does the source give for AAACTCAT here?
A: 0.253

Q: AATATTCC was tested. Which “PBM E-score” value did it give?
A: 0.297

Q: Which “PBM E-score” value does the source give for CACCTAAA here?
A: 0.0285

Q: With CGCAACGA as the sequence, how does the “PBM E-score” value read?
A: -0.00619

Q: For ATGTTTCC, which “PBM E-score” value is on record?
A: -0.00726

Q: With GCGCGCTA as the sequence, how does the “PBM E-score” value read?
A: 0.326

Q: With GAACGAAA as the sequence, how does the “PBM E-score” value read?
A: -0.0129

Q: CGATCCCA was tested. Which “PBM E-score” value did it give?
A: -0.0615

Q: How did the “PBM E-score” value turn out when CGAAGCTC was run?
A: -0.231

Q: Which “PBM E-score” value does the source give for AAACTAAA here?
A: 0.141

Q: With TAATCTCA as the sequence, how does the “PBM E-score” value read?
A: 0.0993

Q: With ATCGATGA as the sequence, how does the “PBM E-score” value read?
A: 0.13

Q: AATCCGAA was tested. Which “PBM E-score” value did it give?
A: -0.0355

Q: How did the “PBM E-score” value turn out when AATACACT was run?
A: 0.158

Q: For AATATTGG, which “PBM E-score” value is on record?
A: 0.0135

Q: How did the “PBM E-score” value turn out when ACGAGACC was run?
A: -0.00034

Q: For AAACGAAT, which “PBM E-score” value is on record?
A: 0.017

Q: GAATAACA was tested. Which “PBM E-score” value did it give?
A: 0.252

Q: Which “PBM E-score” value does the source give for ACGGAGAC here?
A: 0.128

Q: With ATACTTAC as the sequence, how does the “PBM E-score” value read?
A: 0.0308

Q: For ACTTCACT, which “PBM E-score” value is on record?
A: -0.00075

Q: ATTTCCAA was tested. Which “PBM E-score” value did it give?
A: -0.03

Q: Which “PBM E-score” value does the source give for ACGGGTCT here?
A: -0.252

Q: Which “PBM E-score” value does the source give for GTTGGTAA here?
A: 0.19

Q: Which “PBM E-score” value does the source give for AACCCTCG here?
A: -0.0276

Q: How did the “PBM E-score” value turn out when AGACATAA was run?
A: 0.0308

Q: For TACAGTAA, which “PBM E-score” value is on record?
A: 0.0528

Q: How did the “PBM E-score” value turn out when AATATAGC was run?
A: 0.0229

Q: With AGAGAGAA as the sequence, how does the “PBM E-score” value read?
A: -0.0532

Q: TCAGCTGA was tested. Which “PBM E-score” value did it give?
A: 0.31

Q: With ACTCTAAG as the sequence, how does the “PBM E-score” value read?
A: -0.094

Q: Which “PBM E-score” value does the source give for AACTAAAA here?
A: 0.133

Q: How did the “PBM E-score” value turn out when CCCGCTCC was run?
A: -0.37

Q: Which “PBM E-score” value does the source give for TCTGAACA here?
A: 0.184

Q: Which “PBM E-score” value does the source give for AAGCACAT here?
A: 0.254

Q: Which “PBM E-score” value does the source give for AACCCCTC here?
A: -0.319

Q: For AGGTACAT, which “PBM E-score” value is on record?
A: -0.172

Q: For AAATTTTC, which “PBM E-score” value is on record?
A: 0.0644

Q: ACACTAAA was tested. Which “PBM E-score” value did it give?
A: 0.144

Q: For AACTCCGT, which “PBM E-score” value is on record?
A: 0.0805

Q: AGGCTACT was tested. Which “PBM E-score” value did it give?
A: -0.196

Q: CCCGCGCC was tested. Which “PBM E-score” value did it give?
A: -0.118

Q: With CTGTTAAC as the sequence, how does the “PBM E-score” value read?
A: 0.258

Q: How did the “PBM E-score” value turn out when CATTTTAC was run?
A: 0.198

Q: CTCGATTC was tested. Which “PBM E-score” value did it give?
A: 0.0642

Q: How did the “PBM E-score” value turn out when AGAACCAA was run?
A: -0.131

Q: With GGACGTTA as the sequence, how does the “PBM E-score” value read?
A: 0.0449

Q: CTGATTAA was tested. Which “PBM E-score” value did it give?
A: 0.362

Q: GTTGACAA was tested. Which “PBM E-score” value did it give?
A: 0.166

Q: How did the “PBM E-score” value turn out when ATGATTGA was run?
A: 0.0737

Q: For CAATTCGC, which “PBM E-score” value is on record?
A: 0.322

Q: For TCGCGCAA, which “PBM E-score” value is on record?
A: 0.27

Q: AATTTGGG was tested. Which “PBM E-score” value did it give?
A: 0.0286

Q: For CGCGATTC, which “PBM E-score” value is on record?
A: 0.268

Q: GGCGCTGA was tested. Which “PBM E-score” value did it give?
A: -0.0921

Q: AAGAAGTA was tested. Which “PBM E-score” value did it give?
A: 0.12

Q: How did the “PBM E-score” value turn out when AGCTATTA was run?
A: 0.0722

Q: Which “PBM E-score” value does the source give for GAGTCCGC here?
A: -0.377

Q: Which “PBM E-score” value does the source give for ACATAACT here?
A: 0.0912

Q: Which “PBM E-score” value does the source give for ATCTTCAC here?
A: -0.0332

Q: CTTAAAGA was tested. Which “PBM E-score” value did it give?
A: -0.0851

Q: How did the “PBM E-score” value turn out when ACAAATAT was run?
A: 0.262

Q: How did the “PBM E-score” value turn out when ACTATTTG was run?
A: 0.101

Q: Which “PBM E-score” value does the source give for AGTAAACA here?
A: 0.182

Q: How did the “PBM E-score” value turn out when GACATTAA was run?
A: 0.124

Q: With TGCAGAAA as the sequence, how does the “PBM E-score” value read?
A: 0.114

Q: How did the “PBM E-score” value turn out when CATCAAGA was run?
A: 0.0115

Q: With GTGGGTGA as the sequence, how does the “PBM E-score” value read?
A: 0.0388

Q: AGAAATTA was tested. Which “PBM E-score” value did it give?
A: 0.296

Q: For TATCGCAA, which “PBM E-score” value is on record?
A: 0.22

Q: Which “PBM E-score” value does the source give for CCAAAAAC here?
A: 0.116

Q: Which “PBM E-score” value does the source give for AGATCCTG here?
A: -0.0555

Q: For AGAATTCT, which “PBM E-score” value is on record?
A: 0.278

Q: For AAACATAC, which “PBM E-score” value is on record?
A: -0.123

Q: How did the “PBM E-score” value turn out when GGTTAGTA was run?
A: 0.219

Q: For AAGTGCTA, which “PBM E-score” value is on record?
A: -0.257

Q: How did the “PBM E-score” value turn out when TAACGATA was run?
A: 0.261
